From PubChem BioAssay AID1159580 (chemical genetic matrix, 2015)
Out of some 5,500 compounds screened, about 2,000 (36%) were called active. Roughly 18% stayed inconclusive and do not appear here. No stated cut-off is given here; in the data, active means normalized growth mostly below about 0.91 (no sharp cut-off); inconclusive means no clear call, values can overlap the other calls; inactive means mostly above about 0.92. Some of the results follow.

Experiment: chemical genetic growth profiling, strain panel (AID 1159580);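 further: tested at 20 µM; growth read once vehicle control cultures reached saturation at 30 °C; 1 = growth at the plate median or of vehicle wells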
Conditions: S. cerevisiae deletion strains, growth OD

Measured: normalized growth

COC(=O)CCCOc1ccc(Cl)cc1Cl
inactive: locus YAL013W, strain DEP1, stronger effect = lower value 0.986 | locus YAL021C, strain ccr4, stronger effect = lower value 0.988 | locus YAL026C, strain drs2, stronger effect = lower value 0.966 | locus YAL030W, strain snc1, stronger effect = lower value 0.968 | locus YBL061C, strain skt5, stronger effect = lower value 0.952 | locus YBR009C, strain hhf1, stronger effect = lower value 0.955 | locus YBR021W, strain FUR4, stronger effect = lower value 0.931 | locus YBR023C, strain chs3, stronger effect = lower value 0.96 | locus YBR171W, strain sec66, stronger effect = lower value 0.916 | locus YBR229C, strain ROT2, stronger effect = lower value 0.993 | locus YBR231C, strain swc5, stronger effect = lower value 0.964 | locus YBR279W, strain paf1, stronger effect = lower value 0.961 | locus YCL011C, strain gbp2, stronger effect = lower value 0.967 | locus YCL016C, strain dcc1, stronger effect = lower value 0.959 | locus YCL029C, strain bik1, stronger effect = lower value 1 | locus YCL061C, strain MRC1, stronger effect = lower value 0.953 | locus YCL069W, strain vba3, stronger effect = lower value 0.962 | locus YCR088W, strain abp1, stronger effect = lower value 0.955 | locus YDL005C, strain med2, stronger effect = lower value 0.958 | locus YDL035C, strain GPR1, stronger effect = lower value 1 | locus YDL040C, strain nat1, stronger effect = lower value 0.954 | locus YDL074C, strain BRE1, stronger effect = lower value 0.999 | locus YDL101C, strain DUN1, stronger effect = lower value 1.02 | locus YDL134C, strain PPH21, stronger effect = lower value 0.998 | locus YDL185W, strain tfp1, stronger effect = lower value 0.988 | locus YDL192W, strain arf1, stronger effect = lower value 0.996 | locus YDR001C, strain nth1, stronger effect = lower value 0.967 | locus YDR069C, strain doa4, stronger effect = lower value 0.967 | locus YDR101C, strain arx1, stronger effect = lower value 0.987 | locus YDR137W, strain rgp1, stronger effect = lower value 0.899 | locus YDR150W, strain NUM1, stronger effect = lower value 0.989 | locus YDR159W, strain sac3, stronger effect = lower value 0.956 | locus YDR162C, strain NBP2, stronger effect = lower value 0.991 | locus YDR195W, strain ref2 0.972 | locus YDR297W, strain sur2, stronger effect = lower value 0.961 | locus YDR318W, strain mcm21, stronger effect = lower value 0.993 | locus YDR334W, strain swr1, stronger effect = lower value 0.974 | locus YDR335W, strain msn5, stronger effect = lower value 0.968 | locus YDR388W, stronger effect = lower value 0.992 | locus YDR392W, strain spt3, stronger effect = lower value 0.902 | locus YDR502C, strain sam2, stronger effect = lower value 0.995 | locus YEL003W, strain gim4, stronger effect = lower value 0.966 | locus YEL037C, strain rad23, stronger effect = lower value 0.968 | locus YEL061C, strain CIN8 (second series), stronger effect = lower value 0.961 | locus YEL061C, strain CIN8, stronger effect = lower value 0.985 | locus YER015W, strain faa2, stronger effect = lower value 0.959 | locus YER016W, strain bim1, stronger effect = lower value 0.964 | locus YER110C, stronger effect = lower value 0.995 | locus YER111C, strain swi4, stronger effect = lower value 0.956 | locus YER155C, strain BEM2 (second series), stronger effect = lower value 0.922 | locus YER155C, strain BEM2, stronger effect = lower value 0.984 | locus YER167W, strain BCK2, stronger effect = lower value 1 | locus YFR010W, strain ubp6, stronger effect = lower value 0.974 | locus YGL078C, strain dbp3, stronger effect = lower value 0.983 | locus YGL086W, strain mad1, stronger effect = lower value 0.991 | locus YGL167C, strain pmr1, stronger effect = lower value 0.953 | locus YGL173C, strain kem1, stronger effect = lower value 0.948 | locus YGL227W, strain vid30, stronger effect = lower value 0.95 | locus YGL240W, strain doc1, stronger effect = lower value 0.949 | locus YGL248W, strain PDE1, stronger effect = lower value 1 | locus YGL253W, strain hxk2, stronger effect = lower value 0.965 | locus YGR078C, strain PAC10, stronger effect = lower value 0.991 | locus YGR135W, strain pre9, stronger effect = lower value 0.994 | locus YGR229C, strain SMI1, stronger effect = lower value 0.994 | locus YGR252W, strain gcn5, stronger effect = lower value 0.977 | locus YHR013C, strain ard1, stronger effect = lower value 0.958 | locus YHR027C, strain rpn1, stronger effect = lower value 0.975 | locus YHR030C, strain SLT2, stronger effect = lower value 0.994 | locus YHR079C, strain IRE1 (second series), stronger effect = lower value 1 | locus YHR094C, strain hxt1, stronger effect = lower value 0.985 | locus YHR129C, strain ARP1, stronger effect = lower value 0.994 | locus YHR142W, strain chs7, stronger effect = lower value 0.965 | locus YHR200W, strain rpn10, stronger effect = lower value 0.996 | locus YIL066C, strain RNR3, stronger effect = lower value 0.993 | locus YIL073C, strain SPO22, stronger effect = lower value 1.07 | locus YIL125W, strain kgd1, stronger effect = lower value 0.983 | locus YIR030C, strain dcg1, stronger effect = lower value 0.994 | locus YJL092W, strain hpr5, stronger effect = lower value 0.957 | locus YJL095W, strain BCK1 (second series), stronger effect = lower value 0.955 | locus YJL095W, strain BCK1, stronger effect = lower value 0.942 | locus YJL115W, strain asf1, stronger effect = lower value 0.967 | locus YJL129C, strain trk1, stronger effect = lower value 0.931 | locus YJL134W, strain LCB3, stronger effect = lower value 0.995 | locus YJL154C, strain vps35, stronger effect = lower value 0.971 | locus YJL164C, strain tpk1, stronger effect = lower value 0.964 | locus YJL166W, strain qcr8, stronger effect = lower value 0.955 | locus YJL168C, strain set2, stronger effect = lower value 1.01 | locus YJL187C, strain SWE1 (second series), stronger effect = lower value 1 | locus YJL187C, strain SWE1, stronger effect = lower value 0.973
